The source of these data is the supplement of paper PMC3334620.

The full ranking holds about 33,000 sequences; the median of “E-score (-0.5 to 0.5)” is about -0.036, and the highest 2% start at about 0.37. The sample holds the highest values, similar sequences and a random draw of the others, so the mix is not that of the screen.

The target in the experiment is T1, Yer064c (UniProt P40041).
T1 sequence: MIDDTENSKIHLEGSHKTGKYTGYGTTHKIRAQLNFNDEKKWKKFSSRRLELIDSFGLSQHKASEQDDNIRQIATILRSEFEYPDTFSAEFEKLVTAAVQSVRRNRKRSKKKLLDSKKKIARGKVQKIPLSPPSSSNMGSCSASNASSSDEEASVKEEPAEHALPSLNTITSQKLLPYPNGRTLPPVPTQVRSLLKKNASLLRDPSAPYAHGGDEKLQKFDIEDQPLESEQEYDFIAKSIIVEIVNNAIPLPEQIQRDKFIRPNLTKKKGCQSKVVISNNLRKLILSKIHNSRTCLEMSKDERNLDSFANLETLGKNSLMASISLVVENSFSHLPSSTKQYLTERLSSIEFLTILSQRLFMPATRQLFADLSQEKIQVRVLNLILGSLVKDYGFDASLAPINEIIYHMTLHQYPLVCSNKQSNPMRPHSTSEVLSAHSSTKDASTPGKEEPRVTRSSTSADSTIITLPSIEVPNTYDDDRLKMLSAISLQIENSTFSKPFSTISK
Nature of the experiment: PBM E-score (8-mer binding enrichment) (E-score (-0.5 to 0.5)); higher = stronger / more preferred TF binding. To be noted: protein concentration: 200 nM; construct: GST-full length. In outline: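 PURExpress in vitro transcription/translation supplied GST-tagged yeast transcription factors, either full-length or DNA-binding domain. Applied at about 100-200 nM to universal all-10-mer Agilent arrays double-stranded by primer extension, the bound protein was detected with fluorescent anti-GST. E-scores, modified Wilcoxon-Mann-Whitney statistics, were given by the Universal PBM Analysis Suite to ungapped eight-base words pooled with their reverse complements after masliner normalisation.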
As for CAGACTAC, the “PBM E-score” value came to 0.215.

AGGGGGAT: the “PBM E-score” value was -0.373.

Take GTCGACTA: the “PBM E-score” value came out at 0.335.

Regarding AGTGACCG, the “PBM E-score” value is -0.22.

With AAGCAGCA, the “PBM E-score” value amounted to -0.264.

In the case of CAATCAGG, the “PBM E-score” value is 0.218.

Consider CTCAACCA, for which the “PBM E-score” value came out at 0.152.

In the case of AGCGAATA, the “PBM E-score” value is 0.0298.

Turning to AATGATAA, the “PBM E-score” value was 0.0741.

With TCGGATCA, the “PBM E-score” value was -0.0516.

AGGTCATG: the “PBM E-score” value came to 0.17.

Turning to ATTCACTG, the “PBM E-score” value is 0.138.

As to ACCCCAAT, the “PBM E-score” value was -0.114.

Turning to TACTACCA, the “PBM E-score” value came out at 0.00773.

For the sequence GTGAGTAA, the “PBM E-score” value was 0.331.

Turning to AATGCACA, the “PBM E-score” value was -0.0113.

Regarding CATTTCGA, the “PBM E-score” value was -0.0334.

Take AACTCCTC: the “PBM E-score” value was -0.169.

In the case of ACGCATCT, the “PBM E-score” value was -0.0617.

As for CCTCATTC, the “PBM E-score” value was found to be -0.176.

For the sequence GGAACTTA, the “PBM E-score” value turned out to be -0.0956.

On to GACGGCAA, for which the “PBM E-score” value is -0.0972.

As to TGTCATAA, the “PBM E-score” value stood at 0.0821.

On to CTCGACTC, for which the “PBM E-score” value was determined as 0.34.

With TGGGCCCA, the “PBM E-score” value is -0.123.

As to GACTCTCC, the “PBM E-score” value was found to be 0.411.

Take ATTAATCG: the “PBM E-score” value was found to be 0.269.

In the case of CTAGTCTA, the “PBM E-score” value is 0.205.

Take CACTCCTC: the “PBM E-score” value was -0.206.

On to AACGTATT, for which the “PBM E-score” value was -0.12.

In the case of CGACTCTA, the “PBM E-score” value is 0.343.

Consider ATTCACCC, for which the “PBM E-score” value was 0.0614.

As for ACTGACTC, the “PBM E-score” value turned out to be 0.461.

CGAATCCC: the “PBM E-score” value was -0.125.

On to GGTAGTCA, for which the “PBM E-score” value is 0.479.

As for CCGAGTCG, the “PBM E-score” value was 0.261.

Regarding CGGGCACA, the “PBM E-score” value is -0.212.

AAGACTGT: the “PBM E-score” value was 0.254.

Consider CACTAACC, for which the “PBM E-score” value is -0.153.

For the sequence ATTCACGG, the “PBM E-score” value was 0.196.

Take ACTTTACT: the “PBM E-score” value came out at 0.159.

For AACGGAAC, the “PBM E-score” value worked out at -0.134.

For the sequence CCTTCGCA, the “PBM E-score” value was determined as -0.293.

Take AAAGACTG: the “PBM E-score” value is 0.157.

For the sequence AATCACTC, the “PBM E-score” value stood at 0.385.

As for AGTCAGGG, the “PBM E-score” value was found to be 0.439.

On to CGCGTTCA, for which the “PBM E-score” value is 0.0376.

For CACTCTTA, the “PBM E-score” value was -0.016.

Take GCGGACCA: the “PBM E-score” value is -0.0691.

Regarding ACGACTCG, the “PBM E-score” value was 0.394.

As for GGGCGGCA, the “PBM E-score” value was -0.406.

As for ATTCGAAG, the “PBM E-score” value is 0.15.

Regarding AATGATGA, the “PBM E-score” value was 0.289.

For CCACGTAA, the “PBM E-score” value was -0.177.

In the case of AGCGCTGA, the “PBM E-score” value stood at 0.0781.

As for AACTGGTA, the “PBM E-score” value is -0.259.

In the case of GATGAATC, the “PBM E-score” value was found to be 0.387.

Turning to GTCACGAA, the “PBM E-score” value is 0.106.

For the sequence CATCAGGA, the “PBM E-score” value amounted to -0.0161.

As for AAACATTG, the “PBM E-score” value is -0.0364.

As for CGTCGTAC, the “PBM E-score” value worked out at -0.0504.

As to CGAATCCG, the “PBM E-score” value came out at 0.0437.

For CGTTCCAC, the “PBM E-score” value was -0.25.

As for AACCACCT, the “PBM E-score” value was 0.0325.

In the case of ATGTAGTA, the “PBM E-score” value was 0.0442.

Turning to ACCGAACT, the “PBM E-score” value came out at -0.0318.

ATGATTAG: the “PBM E-score” value amounted to 0.438.

CGGCCGGC: the “PBM E-score” value was determined as -0.134.

As to CAGACTCC, the “PBM E-score” value is 0.187.

As for CACTCTCC, the “PBM E-score” value amounted to -0.0733.

Regarding CCGACTCA, the “PBM E-score” value was 0.441.

In the case of ATCGCCTG, the “PBM E-score” value was -0.012.

As for AAGTAGTC, the “PBM E-score” value worked out at 0.415.

On to AGTCGCCA, for which the “PBM E-score” value worked out at 0.356.

With GTAGAGCA, the “PBM E-score” value is -0.0431.

Consider TAGACTCA, for which the “PBM E-score” value was found to be 0.413.

As to ATGACCGG, the “PBM E-score” value is -0.128.

CAGTGATC: the “PBM E-score” value was 0.0804.

With GAGACTCC, the “PBM E-score” value turned out to be 0.367.

Consider ACTCATCT, for which the “PBM E-score” value is 0.401.

As for ATAGTTGC, the “PBM E-score” value was 0.0257.

As to ACTGTCCG, the “PBM E-score” value is -0.022.

Regarding GACGGTAA, the “PBM E-score” value was -0.284.

Take AATTTAGT: the “PBM E-score” value stood at 0.363.

Regarding GACTCAGC, the “PBM E-score” value was found to be 0.457.

In the case of CCAGACTC, the “PBM E-score” value was found to be 0.206.
